Data published in PubChem BioAssay (NCI).
About 79,000 compounds went through this panel and 15% of them were active in at least one assay; those are over-represented in the sample as a whole. A number with no mark means an inactive call. Activity calls are given as the source filed them. Cut-off read from the data, not from the text of the source: active = growth inhibition above about 70%; inactive = the rest.

How the values were obtained:
[1] = NCI Yeast Anticancer Drug Screen. Data for the rad50 strain (AID 155);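 note: 0% = growth of vehicle-only cultures of the same strain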; details: S. cerevisiae rad50 strain growth inhibition, active compounds read high
Procedure, shortened: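 Genetically altered yeast (DNA repair pathway); compound treatment; growth inhibition vs vehicle ctrl.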

[2] = NCI Yeast Anticancer Drug Screen. Data for the mec2-1 strain (AID 157); details: S. cerevisiae mec2-1 strain, active compounds read high
Procedure, shortened: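 Strain: mec2-1 (DNA repair/cell cycle alteration). Compound exposure, then growth measured; inhibition expressed relative to vehicle.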

[3] = NCI Yeast Anticancer Drug Screen. Data for the sgs1 mgt1 strain (AID 161);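 note: 0% = growth of cultures given vehicle only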; details: S. cerevisiae sgs1 mgt1 strain, active compounds read high
Procedure, shortened: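 Genetically altered yeast, compound exposure, growth inhibition relative to vehicle.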

[4] = NCI Yeast Anticancer Drug Screen. Data for the cln2 rad14 strain (AID 165);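 note: 0% = growth equal to vehicle treated cultures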; details: S. cerevisiae cln2 rad14 strain, active compounds read high
Procedure, shortened: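 Compounds are applied to the cln2 rad14 yeast strain, and growth is then compared with that of vehicle-treated cultures to give inhibition.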

[5] = NCI Yeast Anticancer Drug Screen. Data for the mlh1 rad18 strain (AID 175); details: S. cerevisiae mlh1 rad18 strain growth inhibition, active compounds read high
Procedure, shortened: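 Read-out is yeast growth inhibition, calculated against vehicle-only controls. The compound was applied to a strain engineered with DNA damage repair alterations.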

[6] = NCI Yeast Anticancer Drug Screen. Data for the bub3 strain (AID 167); details: S. cerevisiae bub3 mutant strain, active compounds read high
Procedure, shortened: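 Yeast carrying a defined mutation is treated with each compound, and growth is compared with that of vehicle-exposed cells to give inhibition.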

[7] = at 5.0 µM (retest, dose inferred, filed as 0.5)
[8] = at 50.0 µM (retest, dose inferred, filed as 5.0)

SMILES | growth inhibition [1, 7] [%] | growth inhibition [1, 8] | growth inhibition ([1]; at 50.0 µM) | growth inhibition [2, 7] [%] | growth inhibition [2, 8] | growth inhibition ([2]; at 50.0 µM) | growth inhibition [3, 7] [%] | growth inhibition [3, 8] | growth inhibition ([3]; at 50.0 µM) | growth inhibition [4, 7] [%] | growth inhibition [4, 8] | growth inhibition ([4]; at 50.0 µM) | growth inhibition [5, 7] | growth inhibition [5, 8] | growth inhibition ([5]; at 50.0 µM) | growth inhibition [6, 7] | growth inhibition [6, 8] | growth inhibition ([6]; at 50.0 µM)
CCCOC(=O)c1nc(N(CC2CCCCC2)C(=O)NC)sc1/N=C/c1ccccc1 | 67 | 86% (active) | 5.15% | 62 | 90% (active) | -18.9% | 45 | 91% (active) | 4.25% | 68 | 88% (active) | 37.9% | 73% (active) | 92% (active) | -10.2% | – | – | –
C=C(CO)C(=O)OC1CC(=C)C2CC(O)C(C)C2C2OC(=O)C(=C)C12 (configuration not stated) | 20 | 97% (active) | 86.7% (active) | 15 | 98% (active) | 52.5% | 10 | 97% (active) | 92.5% (active) | 13 | 89% (active) | 32.4% | 26% | 98% (active) | 87.7% (active) | 9% | 97% (active) | 79.4% (active)
c1ccc(-c2cc3cc4ccccc4cn3c2)cc1 | 58 | 93% (active) | 83.8% (active) | 43 | 94% (active) | 83.8% (active) | 52 | 97% (active) | 88.8% (active) | 35 | 84% (active) | 82.8% (active) | 61% | 95% (active) | 86.7% (active) | – | – | –
CCOC(=O)NC(/C=C/c1ccccc1)NC(=O)OCC | -2 | -27% | 61.8% | -1 | -31% | 29.6% | -4 | -29% | 30.1% | 5 | -33% | 29.9% | 1% | -26% | 83.6% (active) | 2% | -20% | 11.8%
Oc1ccc2c(c1)CCc1ccccc1-2 | 37 | 98% (active) | 95.6% (active) | 36 | 98% (active) | 75.5% (active) | 11 | 88% (active) | 95.8% (active) | – | – | – | 75% (active) | 98% (active) | 99.5% (active) | 83% (active) | 99% (active) | 98.8% (active)
CCOC(=O)COc1cc(-c2ccccc2F)nc2cc3c(cc12)OCO3 | 9 | 24% | 14.7% | 4 | 6% | 15.1% | -16 | -9% | 47.2% | – | – | – | 12% | 26% | 17.6% | -29% | 36% | 65.8%
O=C1C=CC(=O)N1c1ccc(O)cc1 | 15 | 94% (active) | 96.3% (active) | 23 | 98% (active) | 98.4% (active) | 18 | 86% (active) | 94.1% (active) | -1 | 98% (active) | 98.3% (active) | 11% | 98% (active) | 91.8% (active) | 4% | 97% (active) | 96.8% (active)
Nc1nc(N)c2cc(Sc3cccc(C(F)(F)F)c3)ccc2n1 | 21 | 77% (active) | 68.5% | 18 | 75% (active) | 53% | 15 | 97% (active) | 79.1% (active) | 22 | 26% | 87.7% (active) | 22% | 93% (active) | 88.8% (active) | 17% | 74% (active) | 23.9%
c1ccc(C2NCCNC2c2ccccc2)cc1 (configuration not stated) | 1 | -5% | 2.15% | 0 | -10% | 15% | 0 | -9% | 22.3% | 3 | -6% | -1.8% | -3% | -7% | -19.2% | – | – | –
O=C(Nc1ccc(Cl)c(Cl)c1)Nc1ccccc1O | 5 | 50% | 46.2% | 6 | 35% | 39.9% | 0 | 31% | 48.8% | 12 | 39% | 53.3% | 1% | 54% | 76.2% (active) | – | – | –
N=C1C(=N)c2ccccc2-c2ccccc21 | 9 | 99% (active) | 88.8% (active) | 25 | 100% (active) | 91.2% (active) | 17 | 38% | 91.9% (active) | 18 | 87% (active) | 91.7% (active) | 19% | 99% (active) | 89.2% (active) | – | – | –
